The results in this text go back to PubChem BioAssay (NCATS).

For one assay, the system named is MCC-13. As to the kind of experiment: qHTS assay to identify novel small-molecules to repurpose for Merkel cell carcinoma treatment (AID 1296009). Note: nearly all actives have a fitted effect of over 60% in size. Note: potency is the fitted concentration of half-maximal effect. Particulars: MCC and control cell lines, CellTiter-Glo viability, 72 h; series mostly up to 46 µM. An outline of the steps: (§1)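 qHTS format: cells treated with library compounds in DMSO across 8 (NPC) or 11 (MIPE) concentrations. Readout after 72 hr at 37 degree celsius was CellTiter-Glo luminescence.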

The test system of the next assay is MCC-26. Described as above. The conditions noted are these: MCC and control cell lines, CellTiter-Glo viability, 72 h; series mostly up to 46 µM. An outline of the steps:
as §1

The next assay has as its system MKL-1. Described as above. Particulars: MCC and control cell lines, CellTiter-Glo viability, 72 h; series mostly up to 46 µM. The essentials:
as §1

Another assay concerns MKL-2. The assay is described as above. The conditions noted are these: MCC and control cell lines, CellTiter-Glo viability, 72 h; series mostly up to 46 µM. The essentials:
as §1

In another assay the test system is NIH3T3. The assay is described as above. The conditions noted are these: MCC and control cell lines, CellTiter-Glo viability, 72 h; at 44.8 µM (top of the series) unless noted. The essentials: as §1
The next assay relates to UISO. The description is as above. The conditions noted are these: MCC and control cell lines, CellTiter-Glo viability, 72 h; series mostly up to 46 µM. An outline of the steps: as §1
The next assay deals with WaGa. The assay is described as above. The conditions noted are these: MCC and control cell lines, CellTiter-Glo viability, 72 h; series mostly up to 46 µM. The essentials:
as §1

A further assay has as its system C33A. As to the kind of experiment: Primary qHTS to identify gynecologic anti-cancer compounds using libraries of approved drugs and bioactive compounds (AID 1345084). Note: nearly all actives have a fitted effect of over 55% in size. Particulars: Gynecologic cancer cell panel viability, ATPlite luminescence, 48 h; series mostly up to 57.5 µM. The essentials: (§2)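 48 h compound exposure at 37 C, 5% CO2; five-point qHTS. ATPlite luminescence readout of cell ATP.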

Another assay concerns CASKI. The assay is described as above. Particulars: Gynecologic cancer cell panel viability, ATPlite luminescence, 48 h; series mostly up to 57.5 µM. An outline of the steps:
as §2

The next assay deals with CAOV3. Described as above. The conditions noted are these: Gynecologic cancer cell panel viability, ATPlite luminescence, 48 h; series mostly up to 57.5 µM. An outline of the steps:
as §2

Several values for one entry are separate records, joined by “and”; a condition that tells them apart may be missing. Equal values may be shown once. Records with an inconclusive call do not appear. Some compounds were tested as several samples or in several runs, with calls that do not always agree. Activity calls are given as the source filed them. Calls come from the whole dose curve; as a rule, active = well fitted curve in the direction sought with a large enough effect; inconclusive = small, poorly fitted or top-dose-only effect, or another doubt; inactive = no such curve, though single readings can be large; an effect the other way counts as inactive or inconclusive. Peptide text beside a SMILES is read from it.

Take `Oc1ccc(OCc2ccccc2)cc1`: the Potency result in the assay with MCC-13, in the assay on MCC-26, in the assay with MKL-1, with MKL-2, with UISO and in the assay with WaGa was “inactive” throughout. For the same compound, the Potency result in the assay on C33A and in the assay with CASKI was “inactive” in each case. Moreover, the compound was classed as inactive with NIH3T3.

As for `Cc1ccc(NC(=O)c2ccc(CN3CCN(C)CC3)cc2)cc1Nc1nccc(-c2cccnc2)n1`, the Potency result with MCC-13, with MCC-26, with MKL-1, with MKL-2, in the assay on UISO and in the assay with WaGa was “inactive” each time. In addition, the Potency result with C33A and in the assay on CASKI was “inactive” throughout. Besides, the compound was classed as inactive in the assay on NIH3T3.

Take `C[Se]CCC(N)C(=O)O` (stereo not given): the Potency entry with MCC-13, with MCC-26, with MKL-1, with MKL-2, in the assay with UISO and in the assay on WaGa was “inactive” each time. The outcome in the assay on NIH3T3 was “inactive [at 92 µM]”.

Consider `Cc1cccc(-c2[nH]ncc2-c2ccc3ncccc3n2)n1`, for which the Potency entry with MCC-13, in the assay on MCC-26, in the assay with MKL-1, with MKL-2 and with UISO was “inactive” throughout.

Take `CC(C)(S)[C@@H](N)C(=O)O`: the Potency result in the assay with MCC-13, with MCC-26, in the assay on MKL-1, in the assay with MKL-2, in the assay with UISO and in the assay with WaGa was “inactive” in each case. In addition, the compound was called inactive with NIH3T3.

As to `CCOC(=O)C1=C(O)C(=O)N(Cc2ccccc2)C1`, the Potency entry in the assay on MCC-13, in the assay with MCC-26, in the assay on MKL-1, in the assay on MKL-2, in the assay with UISO and in the assay on WaGa was “inactive” each time. For the same compound, in the assay on NIH3T3, the compound was called inactive.

Turning to `Cc1cc2cc3c(C)cc(=O)oc3c(C)c2o1`, the Potency entry in the assay on MCC-13, in the assay with MCC-26, with MKL-1, with MKL-2, in the assay on UISO and in the assay with C33A was “inactive” each time. In addition, the Potency result in the assay on CAOV3 and with CASKI was “inactive” each time. Also, the result with NIH3T3 was inactive. The Potency entry in the assay on WaGa was “inactive and 4.69 µM (active)”.

On to `C[C@]12CCC(=O)C=C1CC[C@@H]1[C@H]2[C@@H](O)C[C@@]2(C)[C@H]1CC[C@]2(O)C(=O)CO`, for which the Potency entry in the assay on MCC-13, in the assay with MCC-26, in the assay with MKL-1, in the assay on MKL-2, in the assay on UISO and in the assay on WaGa was “inactive” throughout. The outcome in the assay with NIH3T3 was inactive.

As for `c1cnc2cc3c(cc2n1)C1CNCC3C1`, the Potency entry in the assay on MCC-13, in the assay with MCC-26, with MKL-1, with MKL-2, with UISO and with WaGa was “inactive” in each case. For the same compound, the Potency entry in the assay on C33A and in the assay with CASKI was “inactive” each time. The call in the assay with NIH3T3 was inactive.

Regarding `CN(C)C(=O)COC(=O)Cc1ccc(OC(=O)c2ccc(N=C(N)N)cc2)cc1`, the Potency entry in the assay on MCC-13, with MCC-26, with MKL-1, in the assay on MKL-2, in the assay on UISO and with WaGa was “inactive” each time. In addition, the Potency entry in the assay on C33A, in the assay on CAOV3 and with CASKI was “inactive” in each case. Further, the compound was classed as inactive with NIH3T3.

Regarding `N[C@@H](Cc1cc(I)c(Oc2cc(I)c(O)c(I)c2)c(I)c1)C(=O)O`, the Potency entry with MCC-13, with MCC-26, with MKL-1, in the assay on MKL-2, in the assay on UISO and with WaGa was “inactive” each time. The Potency entry with C33A and with CASKI was “inactive” each time. Moreover, the outcome in the assay with NIH3T3 was inactive.

As for `CCCCCCCCCCCCCCCCCCCCCCO`, the Potency result in the assay on MCC-13, with MCC-26, in the assay on MKL-1, in the assay with MKL-2, with UISO and in the assay with WaGa was “inactive” throughout. The call with NIH3T3 was inactive.

`Nc1ccc(S(N)(=O)=O)cc1`: the Potency entry in the assay on MCC-13, with MCC-26, in the assay with MKL-1, in the assay on MKL-2, with UISO and in the assay with WaGa was “inactive” in each case. The Potency entry in the assay on C33A and in the assay on CASKI was “inactive” in each case. Further, in the assay on NIH3T3, the compound was called inactive.

For `Cc1c(C(=O)NN2CCCCC2)nn(-c2ccc(Cl)cc2Cl)c1-c1ccc(Cl)cc1`, the Potency result with MCC-13, in the assay on MCC-26, in the assay on MKL-1, with MKL-2, in the assay with WaGa and in the assay with C33A was “inactive” each time. Moreover, the Potency result in the assay on CAOV3 and with CASKI was “inactive” in each case. The result in the assay with NIH3T3 was inactive.

Turning to `Clc1ccc(C(Cn2ccnc2)OCc2ccc(Sc3ccccc3)cc2)c(Cl)c1` (stereo not given), the Potency entry in the assay with MCC-13, in the assay with MCC-26, with MKL-1, with MKL-2, in the assay on UISO and with WaGa was “inactive” each time. Moreover, the Potency entry in the assay with C33A, in the assay on CAOV3 and with CASKI was “inactive” each time. Moreover, the result in the assay on NIH3T3 was inactive.

Consider `Cc1ncc([N+](=O)[O-])n1CC(C)O` (stereo not given), for which the Potency result in the assay on MCC-13, in the assay with MCC-26, in the assay with MKL-1, with MKL-2, in the assay with UISO and with WaGa was “inactive” in each case. Also, the Potency result in the assay on C33A, with CAOV3 and in the assay on CASKI was “inactive” each time. Also, the outcome in the assay with NIH3T3 was inactive.

On to `CC(S)C(=O)NCC(=O)O` (stereo not given), for which the Potency entry in the assay on MCC-13, with MCC-26, in the assay on MKL-1, in the assay on MKL-2, in the assay with UISO and with WaGa was “inactive” in each case. Moreover, the Potency entry in the assay with C33A and in the assay with CASKI was “inactive” each time.

Regarding `Cn1c(NCCN(CCO)CCCc2ccc([N+](=O)[O-])cc2)cc(=O)n(C)c1=O`, the Potency result with MCC-13, in the assay on MCC-26, with MKL-1, with MKL-2, in the assay on UISO and in the assay on WaGa was “inactive” throughout. Also, the Potency result in the assay with C33A and with CASKI was “inactive” each time.

On to `COC(=O)[C@H](Cc1ccccc1)NC(=O)[C@@H](N)CC(=O)O` (H-Asp-Phe-OMe), for which the Potency entry in the assay with MCC-13, in the assay on MCC-26, in the assay on MKL-1, with MKL-2, in the assay with UISO and with WaGa was “inactive” each time. Moreover, the Potency entry in the assay on C33A, in the assay with CAOV3 and with CASKI was “inactive” in each case.

With `COc1cc2nc(N3CCN(C(=O)C4CCCO4)CC3)nc(N)c2cc1OC` (stereo not given), the Potency result in the assay on MCC-13, in the assay with MCC-26, in the assay on MKL-1, in the assay on MKL-2, in the assay on UISO and with WaGa was “inactive” throughout. Besides, the Potency result with C33A, in the assay on CAOV3 and in the assay with CASKI was “inactive” each time.

In the case of `Cc1cccc(C#Cc2ccccc2)n1`, the Potency entry with MCC-13, in the assay with MCC-26, in the assay on MKL-1, in the assay on MKL-2, in the assay on UISO and in the assay on WaGa was “inactive” each time.

`COC(=O)N[C@H](C(=O)N[C@@H](Cc1ccccc1)[C@@H](O)CN(Cc1ccc(-c2ccccn2)cc1)NC(=O)[C@@H](NC(=O)OC)C(C)(C)C)C(C)(C)C`: the Potency entry in the assay with MCC-13, with MCC-26, in the assay on MKL-1, in the assay on MKL-2, in the assay with UISO and with WaGa was “inactive” each time. Besides, the Potency entry in the assay with C33A, in the assay with CAOV3 and in the assay on CASKI was “inactive” each time.

Take `CN(C)CCCC1(c2ccc(F)cc2)OCc2cc(C#N)ccc21` (stereo not given): the Potency entry in the assay with MCC-13, with MCC-26, with MKL-1, in the assay with MKL-2, in the assay on UISO and with WaGa was “inactive” throughout. Further, in the assay with C33A, the Potency result was “inactive”.
